Compound activity deposited in PubChem by several laboratories.
L major viab: Leishmania major promastigote growth inhibition, primary screen; Leishmania major promastigotes, resazurin fluorescence viability; inhibition, % at 10 µM; 200,000 tested, 9% active; AID 1063, 2008; in the data active = inhibition above about 50%;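 note: promastigotes grown with compound for 44 hours at 28 °C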
ROMK mod: ROMK potassium channel modulators, primary screen, cell-based, thallium flux, MLSMR library | ATP-sensitive inward rectifier potassium channel 1 (Homo sapiens), P48048 | Tet-inducible ROMK, thallium flux fluorescence; actives lie on both sides | B-score at 10 µM | 130,000 tested, 2% active | AID 1918, 2009;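 active = signal ratio slope over the read window, or its plate-corrected B-score, at least 3 SD from the plate mean, either direction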;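 note: B-score of the F/F0 ratio slope over 7 to 12 s after thallium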
p97 ATPase inh: inhibitors of human p97 ATPase, primary screen, biochemical | recombinant p97 ATPase, Kinase-Glo ATP luminescence, 3 h | Transitional endoplasmic reticulum ATPase (Homo sapiens), P55072 | AID 1481, 2009 | 220,000 tested, 0.42% active | inhibition, % at 8 µM; in the data active = inhibition above about 15%
Target sequence (P55072 whole entry, looked up): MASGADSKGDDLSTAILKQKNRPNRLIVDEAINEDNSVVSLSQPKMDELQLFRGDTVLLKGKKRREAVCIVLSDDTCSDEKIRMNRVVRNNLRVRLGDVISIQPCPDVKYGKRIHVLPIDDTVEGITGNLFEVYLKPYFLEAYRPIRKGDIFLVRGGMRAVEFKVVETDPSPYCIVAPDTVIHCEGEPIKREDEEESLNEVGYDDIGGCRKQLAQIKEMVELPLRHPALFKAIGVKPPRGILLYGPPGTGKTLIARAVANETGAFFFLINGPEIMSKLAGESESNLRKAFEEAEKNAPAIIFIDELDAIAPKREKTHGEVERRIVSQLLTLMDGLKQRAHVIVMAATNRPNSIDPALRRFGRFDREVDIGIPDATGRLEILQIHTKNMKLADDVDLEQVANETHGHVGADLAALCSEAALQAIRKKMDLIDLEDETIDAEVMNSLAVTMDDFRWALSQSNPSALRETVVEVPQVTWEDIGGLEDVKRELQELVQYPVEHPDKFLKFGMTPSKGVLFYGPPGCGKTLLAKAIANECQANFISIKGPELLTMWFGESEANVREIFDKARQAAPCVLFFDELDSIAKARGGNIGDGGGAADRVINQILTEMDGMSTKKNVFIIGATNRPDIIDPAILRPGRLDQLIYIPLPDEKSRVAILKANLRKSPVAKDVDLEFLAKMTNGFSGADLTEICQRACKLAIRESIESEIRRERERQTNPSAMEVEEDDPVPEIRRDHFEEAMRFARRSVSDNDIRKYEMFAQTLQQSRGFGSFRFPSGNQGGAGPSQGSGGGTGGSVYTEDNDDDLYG
HCT116 PTEN-null: growth suppression of PTEN-null HCT116, primary screen, cell-based, CellTiter-Glo; viability, % at 10 µM; 140,000 tested, 1.2% active; HCT116 PTEN-null viability, 60 h; stronger effect = lower value;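 active = viability at or below a set limit, 4 SD under the median of all tested compounds, cut at about 3.7% in these data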;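 note: PTEN knockout HCT116 line with beta catenin targeted HCT116 as companion control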
bCat KO growth: primary screen for growth suppressors in beta-catenin knockout HCT116 cells (colon tumor, human); viability, % at 10 µM; 140,000 tested, 1.5% active; HCT116 beta-catenin knockout viability, CellTiter-Glo, 60 h; stronger effect = lower value;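 active = viability at or under a set limit, the compound median less 4 SD, cut at about 6% in these data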
INS promoter inh: inhibitors of insulin promoter-driven GFP, primary screen, imaging, TRM-6 cells (human fetal islet line), eGFP reporter, cell count | reporter expression induced with tamoxifen | inhibition, % at 2 µM | 130,000 tested, 0.9% active;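 active = inhibition above the mean plus 3 SD, with well images judged a real hit on visual review, cut at about 60% in these data, passing the limit was not always enough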
Each line names hits and unclear results; the compound was inactive in the other large screens. In the library only some 10% were active in any assay of this set; here they are far more common.

COc1ccc(C(=O)Oc2cc(/C=N/NC(N)=S)ccc2OC)cc1	none (no result: INS promoter inh)
Cc1c(C(=O)N2CCc3ccccc3C2)oc2ccc(S(=O)(=O)N3CCCCCC3)cc12	L major viab 66
O=C(Nc1cccnc1)c1ccc(Oc2ccccc2)cc1	L major viab 89.7 (no result: ROMK mod)
O=C(CC(Nc1ccc(F)cc1)C(=O)O)c1ccccc1 (stereo unspecified)	L major viab 61 (no result: ROMK mod)
COc1cscc1C(N)=O	none (no result: L major viab, ROMK mod, HCT116 PTEN-null, bCat KO growth, INS promoter inh)
CC(C)Oc1ccc(OCCNC2CCCC2)cc1	L major viab 78.8
CCOC(=O)c1ccc2nc(NC(=O)c3ccco3)sc2c1	none (no result: ROMK mod)
CCOC(=O)c1c(-c2ccc(OC)c(OC)c2)csc1NC(=O)C1CCCO1 (stereo unspecified)	L major viab 100 (no result: HCT116 PTEN-null, bCat KO growth, INS promoter inh)
COc1cc(CN(C)Cc2ccccc2)cc(OC)c1O	none
NNc1nc2c(Cl)c(Cl)ccc2s1	L major viab 99
COC(=O)/C=C1\N/C(=N\c2nc(C)cc(C)n2)N(c2ccc(C)c(C)c2)C1=O	none
C=CCOc1ccccc1CNCc1ccc(F)cc1	L major viab 57 (no result: HCT116 PTEN-null, bCat KO growth)
COc1ccccc1NC(=O)c1ccc(NC(=O)CSc2ncn[nH]2)cc1	none
Cc1ccc(-c2nnn(CCC(=O)NC3CCCC3)n2)cc1	none (no result: ROMK mod, INS promoter inh)
CCN(CC)c1ccc(C=O)c(OC)c1	none (no result: HCT116 PTEN-null, bCat KO growth, INS promoter inh)
N=c1n(CCN2CCCCC2)c2ccccc2n1CC(O)c1ccco1 (stereo unspecified)	none (no result: L major viab, ROMK mod, HCT116 PTEN-null, bCat KO growth, INS promoter inh)
NS(=O)(=O)c1ccc(NC(=S)NC(=O)c2ccc(Br)o2)cc1	none (no result: ROMK mod, HCT116 PTEN-null, bCat KO growth, INS promoter inh)
CCOC(=O)N1CCC(NCCNC(=O)c2ccc(Cl)cc2)CC1	L major viab 90.8
O=C(C[n+]1cccc(/C=N/O)c1)N1CCCc2ccccc21	none (no result: HCT116 PTEN-null, bCat KO growth)
Cc1c(C(=O)N2CCOCC2)oc2ccc(S(=O)(=O)N3CCCC3)cc12	none (no result: ROMK mod)
CC(=O)Oc1cccc(/C=c2\sc3nc(-c4ccco4)nn3c2=O)c1	none
Clc1ccc(Cc2nn3c(Cn4nnc5ccccc54)nnc3s2)cc1	none (no result: ROMK mod, INS promoter inh)
C=C(C)CN1CCN(S(=O)(=O)c2ccc(C)c(N(C)S(=O)(=O)c3ccc(C)cc3)c2C)CC1	L major viab 98
O=C(c1ccccc1)[C@H]1[C@H](c2ccccc2)[C@@]2(N=C(c3ccccc3)OC2=O)C2c3ccccc3C=NN21 (stereo partly specified)	none (no result: ROMK mod)
Cc1cc(OCCCn2cnc3ccccc3c2=O)ccc1[N+](=O)[O-]	L major viab 58.8
COc1cc(OC)cc(C(=O)N(CCCN2C(=O)c3cccc4cccc(c34)C2=O)c2cccc(OC)c2)c1	none (no result: INS promoter inh)
COc1cc(CNn2nnnc2N)cc(Br)c1OCC(=O)NC(C)(C)C	none (no result: ROMK mod)
O=C1C(Nc2cccc(O)c2)=C(N2CCCCC2)C(=O)c2ccccc21	L major viab 98 (no result: INS promoter inh)
COc1ccc(/C=N/Nc2cc(C)nc(N)n2)cc1	L major viab 60 (no result: ROMK mod)
CCOC(=O)CCCCCN(Cc1ccccc1)S(=O)(=O)c1ccc([N+](=O)[O-])cc1	L major viab 97 (no result: ROMK mod, INS promoter inh)
COc1ccc(S(=O)(=O)N2CCCCCC2)cc1C(=O)OCc1c(C)noc1C	ROMK mod -6.69 (no result: INS promoter inh)
CC(C)OCCCNC(=O)CN1C(=O)/C(=C/c2ccccc2)Sc2ccccc21	L major viab 59
Cc1cc(CN2CCOCC2)c(O)c(C2(C)CCCCC2)c1	L major viab 55.9
NS(=O)(=O)c1ccc(N=Nc2c(-c3ccccc3)[nH]n(-c3nc(-c4ccccc4)cs3)c2=O)cc1	L major viab 73 (no result: ROMK mod, INS promoter inh)
CC(C)(C)c1ccccc1OCCCCCNCCO	L major viab 93
O=C(c1ccc(S(=O)(=O)N2CCCC2)cc1)N1CCN(Cc2ccc3c(c2)OCO3)CC1	L major viab 94 (no result: ROMK mod)
CCN(CC)CCNc1nc2c(c(=O)[nH]c(=O)n2C)n1CC(O)COc1ccc(Cl)cc1Cl (stereo unspecified)	L major viab 92 (no result: ROMK mod)
CCOC(=O)c1ccc(NC(=O)CSc2nc3c(c(=O)n2CC)SC(C)C3)cc1 (stereo unspecified)	L major viab 53 (no result: ROMK mod, INS promoter inh)
N#Cc1ccc(Oc2nc(Nc3ccc(F)cc3)nc(N3CCCC3)n2)cc1	none (no result: ROMK mod)
N#Cc1ccc(C(=O)CSc2n[nH]c(=O)n2-c2cccnc2)cc1	none (no result: L major viab, ROMK mod, HCT116 PTEN-null, bCat KO growth, INS promoter inh)
Nc1cc(Cl)ccc1Oc1ccccc1	none (no result: ROMK mod)
COc1ccc2c(c1)C(C)=CC(C)(C)N2S(=O)(=O)c1ccc(Br)cc1	L major viab 94.8 (no result: HCT116 PTEN-null, bCat KO growth, INS promoter inh)
CC1CCCN(c2ccc(C(=O)NCc3ccco3)cc2[N+](=O)[O-])C1 (stereo unspecified)	L major viab 72.7
CCN=C(NCC)SC1CC(=O)N(c2ccc(F)cc2)C1=O (stereo unspecified)	none (no result: HCT116 PTEN-null, bCat KO growth, INS promoter inh)
CC(=O)N1CCN(c2ccc(OC[C@H]3CO[C@](Cn4ccnc4)(c4ccc(Cl)cc4Cl)O3)cc2)CC1	L major viab 89 (no result: ROMK mod)
COc1ccccc1-n1cnnc1SCc1csc(-c2ccccc2)n1	none
FC(F)Sc1ccc(-n2cc(-c3ccc(Cl)cc3)[n+]3c2CCC3)cc1	none
CN(C(=O)CSc1nnc(-c2ccncc2)n1Cc1ccccc1)C1CCS(=O)(=O)C1 (stereo unspecified)	none (no result: HCT116 PTEN-null, bCat KO growth, INS promoter inh)
COc1ccc(C(=O)N/N=C(\CCC(=O)O)c2ccc(C(C)(C)C)cc2)cc1OC	none (no result: HCT116 PTEN-null, bCat KO growth, INS promoter inh)
CC(=O)NCc1nnc2c3ccccc3c(-c3ccccc3)nn12	none (no result: HCT116 PTEN-null, bCat KO growth)
CCC1Oc2ccc(C)cc2N(CC(=O)N(Cc2ccncc2)Cc2ccco2)C1=O (stereo unspecified)	L major viab 80.1 (no result: ROMK mod)
O=C1CC(N2CCC(c3nc4ccccc4o3)CC2)C(=O)N1 (stereo unspecified)	none (no result: ROMK mod, HCT116 PTEN-null, bCat KO growth, INS promoter inh)
Cc1cccc2cc(CN(CCN3CCOCC3)C(=O)NCc3ccccc3)c(=O)[nH]c12	none
O=C(NNC1=NC2(CCCC2)Cc2ccccc21)c1ccncc1	none (no result: HCT116 PTEN-null, bCat KO growth)
O=C(Nc1ccc2snnc2c1)N1CCSCC1	none
